# Experimental data reported in PubChem BioAssay.
# A number with no mark means an inactive call. Some of the results follow. Calls of active or inactive are those of the source.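 Rule for the calls, unless noted: active = inhibition above the primary screen's cutoff, its mean inhibition plus 3 SD (cut at about 35% in these data); inactive = the rest.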
# Target: Glutathione S-transferase omega-1 (Homo sapiens) (UniProt P78417)
# Test: GSTO1 inhibitor hit confirmation, counter-screen for RBBP9 inhibitor project, biochemical, fluorescence polarization, triplicate (AID 2176);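 note: loss of polarization as inhibitors block binding of rhodamine sulfonate ester activity probe; 0% = GSTO1 with DMSO and 100% = wells lacking GSTO1 enzyme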
# Settings: recombinant GSTO1, probe fluorescence polarization; at 5.96 µM; active compounds read high
# Chain of Glutathione S-transferase omega-1 (Homo sapiens) (P78417 whole entry, looked up): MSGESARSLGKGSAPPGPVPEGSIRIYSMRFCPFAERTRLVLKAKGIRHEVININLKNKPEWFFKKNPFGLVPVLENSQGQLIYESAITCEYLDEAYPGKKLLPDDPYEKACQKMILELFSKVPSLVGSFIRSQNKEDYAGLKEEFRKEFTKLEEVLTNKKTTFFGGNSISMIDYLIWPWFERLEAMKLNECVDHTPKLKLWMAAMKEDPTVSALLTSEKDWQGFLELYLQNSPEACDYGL
row,Structure (SMILES),inhibition
1,O=c1cc(CCl)nc2scc(-c3ccccc3)n12,96.3% (active)
2,O=C(CCl)NNc1cccc(Cl)n1,50% (active)
3,COc1ccc2c(c1)OC(O)(C(F)(F)C(F)F)CC2=O (centres undefined),5.88%
4,Cc1ccc(C(=O)N/N=C/c2sc(=O)n(Cc3cccc(C(=O)O)c3)c2Cl)cc1,48.3% (active)
5,O=C(Cn1c(-c2ccccn2)nc2ccccc21)NCCN1CCOCC1,6.3%
6,CCOC(=O)c1c(NC(=O)c2ccc(S(=O)(=O)N(C)CC3CCCO3)cc2)sc2c1CC(C)(C)NC2(C)C (centres undefined),4.04%
7,O=S(=O)(O)Oc1c[nH]c2ccccc12,51.2% (active)

# Target: Nuclear receptor coactivator 3 (Homo sapiens) (UniProt Q9Y6Q9)
# Sequence (Q9Y6Q9 whole entry, looked up): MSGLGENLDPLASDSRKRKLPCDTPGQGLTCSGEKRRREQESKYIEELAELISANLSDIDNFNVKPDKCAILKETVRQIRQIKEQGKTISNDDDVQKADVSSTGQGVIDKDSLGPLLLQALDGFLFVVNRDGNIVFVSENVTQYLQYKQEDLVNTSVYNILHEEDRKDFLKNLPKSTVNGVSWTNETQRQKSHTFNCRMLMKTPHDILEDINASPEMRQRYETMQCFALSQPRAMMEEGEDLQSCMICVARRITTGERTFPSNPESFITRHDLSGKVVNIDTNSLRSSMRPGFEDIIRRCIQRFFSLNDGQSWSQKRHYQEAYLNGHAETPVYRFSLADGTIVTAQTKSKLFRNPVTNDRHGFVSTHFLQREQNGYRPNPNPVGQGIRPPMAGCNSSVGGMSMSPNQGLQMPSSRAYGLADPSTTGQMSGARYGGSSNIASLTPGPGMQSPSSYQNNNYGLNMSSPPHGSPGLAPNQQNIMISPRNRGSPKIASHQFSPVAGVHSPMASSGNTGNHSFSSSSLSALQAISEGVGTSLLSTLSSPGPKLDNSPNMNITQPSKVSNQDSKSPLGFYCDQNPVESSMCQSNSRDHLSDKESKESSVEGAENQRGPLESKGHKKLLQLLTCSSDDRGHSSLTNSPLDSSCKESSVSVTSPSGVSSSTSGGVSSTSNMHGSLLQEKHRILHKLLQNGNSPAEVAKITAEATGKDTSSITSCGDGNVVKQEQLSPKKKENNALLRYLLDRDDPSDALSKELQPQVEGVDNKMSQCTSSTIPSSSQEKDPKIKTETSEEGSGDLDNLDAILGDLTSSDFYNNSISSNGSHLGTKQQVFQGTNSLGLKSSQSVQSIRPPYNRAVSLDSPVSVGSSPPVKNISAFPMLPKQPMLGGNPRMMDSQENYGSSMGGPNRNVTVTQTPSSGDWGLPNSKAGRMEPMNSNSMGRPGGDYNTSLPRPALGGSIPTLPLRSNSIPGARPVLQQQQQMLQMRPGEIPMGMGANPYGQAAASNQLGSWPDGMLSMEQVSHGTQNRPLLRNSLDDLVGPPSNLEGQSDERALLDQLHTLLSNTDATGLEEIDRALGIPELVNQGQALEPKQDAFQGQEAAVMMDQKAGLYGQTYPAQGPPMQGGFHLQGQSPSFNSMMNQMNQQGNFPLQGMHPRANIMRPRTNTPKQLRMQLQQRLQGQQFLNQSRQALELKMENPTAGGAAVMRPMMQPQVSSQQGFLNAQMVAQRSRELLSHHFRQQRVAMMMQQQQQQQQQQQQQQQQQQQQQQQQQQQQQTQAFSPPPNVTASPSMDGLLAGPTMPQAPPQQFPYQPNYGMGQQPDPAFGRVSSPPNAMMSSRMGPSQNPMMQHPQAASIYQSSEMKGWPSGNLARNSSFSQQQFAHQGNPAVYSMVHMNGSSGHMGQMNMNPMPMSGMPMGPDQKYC
# Test: SRC3 coactivator transcriptional activity inhibitors, confirmation, cell-based, luminescence, quadruplicate (AID 588792;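 active = mean inhibition over 43.08%, the solvent-only control mean plus 3 SD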;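 note: 0% = DMSO treated cells and 100% = gossypol at 36 µM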)
# Settings: HEK293 GAL4-SRC3 luciferase reporter, at 3.6 µM, active compounds read high
row,Structure (SMILES),inhibition
1,CN(C)S(=O)(=O)c1cccc(NC(=S)N/N=C/c2cc(Br)ccc2O)c1,55.4% (active)
2,Cc1ccc(NC(=O)c2ccc(Nc3c([N+](=O)[O-])cc([N+](=O)[O-])cc3[N+](=O)[O-])cc2)cc1,7.5%
3,C(=N\Nc1nc2ccccc2[nH]1)/c1cccc2cccnc12,44.8% (active)
4,COc1ccc(/C=C2\CN(Cc3ccccc3)C/C(=C\c3ccc(OC)c(O)c3)C2=O)cc1O,59.2% (active)

# Tested on: transactivating tegument protein VP16 (Human herpesvirus 1), Gal4-VP16 luciferase reporter
# Test: VP16 transactivation inhibitors, counter-screen for SRC3 inhibitor project, cell-based, luminescence, high throughput (AID 588794; in the data active = inhibition above about 30%)
# Settings: mammalian cells, VP16-driven luciferase reporter luminescence; at 3.6 µM; active compounds read high
row,Structure (SMILES),inhibition
1,CN(C)S(=O)(=O)c1cccc(NC(=S)N/N=C/c2cc(Br)ccc2O)c1,59.2% (active)
2,Cc1ccc(NC(=O)c2ccc(Nc3c([N+](=O)[O-])cc([N+](=O)[O-])cc3[N+](=O)[O-])cc2)cc1,2.96%
3,C(=N\Nc1nc2ccccc2[nH]1)/c1cccc2cccnc12,8.83%
4,COc1ccc(/C=C2\CN(Cc3ccccc3)C/C(=C\c3ccc(OC)c(O)c3)C2=O)cc1O,0.48%

# Target: Nuclear receptor coactivator 1 (Homo sapiens) (UniProt Q15788)
# Sequence (Q15788 whole entry, looked up): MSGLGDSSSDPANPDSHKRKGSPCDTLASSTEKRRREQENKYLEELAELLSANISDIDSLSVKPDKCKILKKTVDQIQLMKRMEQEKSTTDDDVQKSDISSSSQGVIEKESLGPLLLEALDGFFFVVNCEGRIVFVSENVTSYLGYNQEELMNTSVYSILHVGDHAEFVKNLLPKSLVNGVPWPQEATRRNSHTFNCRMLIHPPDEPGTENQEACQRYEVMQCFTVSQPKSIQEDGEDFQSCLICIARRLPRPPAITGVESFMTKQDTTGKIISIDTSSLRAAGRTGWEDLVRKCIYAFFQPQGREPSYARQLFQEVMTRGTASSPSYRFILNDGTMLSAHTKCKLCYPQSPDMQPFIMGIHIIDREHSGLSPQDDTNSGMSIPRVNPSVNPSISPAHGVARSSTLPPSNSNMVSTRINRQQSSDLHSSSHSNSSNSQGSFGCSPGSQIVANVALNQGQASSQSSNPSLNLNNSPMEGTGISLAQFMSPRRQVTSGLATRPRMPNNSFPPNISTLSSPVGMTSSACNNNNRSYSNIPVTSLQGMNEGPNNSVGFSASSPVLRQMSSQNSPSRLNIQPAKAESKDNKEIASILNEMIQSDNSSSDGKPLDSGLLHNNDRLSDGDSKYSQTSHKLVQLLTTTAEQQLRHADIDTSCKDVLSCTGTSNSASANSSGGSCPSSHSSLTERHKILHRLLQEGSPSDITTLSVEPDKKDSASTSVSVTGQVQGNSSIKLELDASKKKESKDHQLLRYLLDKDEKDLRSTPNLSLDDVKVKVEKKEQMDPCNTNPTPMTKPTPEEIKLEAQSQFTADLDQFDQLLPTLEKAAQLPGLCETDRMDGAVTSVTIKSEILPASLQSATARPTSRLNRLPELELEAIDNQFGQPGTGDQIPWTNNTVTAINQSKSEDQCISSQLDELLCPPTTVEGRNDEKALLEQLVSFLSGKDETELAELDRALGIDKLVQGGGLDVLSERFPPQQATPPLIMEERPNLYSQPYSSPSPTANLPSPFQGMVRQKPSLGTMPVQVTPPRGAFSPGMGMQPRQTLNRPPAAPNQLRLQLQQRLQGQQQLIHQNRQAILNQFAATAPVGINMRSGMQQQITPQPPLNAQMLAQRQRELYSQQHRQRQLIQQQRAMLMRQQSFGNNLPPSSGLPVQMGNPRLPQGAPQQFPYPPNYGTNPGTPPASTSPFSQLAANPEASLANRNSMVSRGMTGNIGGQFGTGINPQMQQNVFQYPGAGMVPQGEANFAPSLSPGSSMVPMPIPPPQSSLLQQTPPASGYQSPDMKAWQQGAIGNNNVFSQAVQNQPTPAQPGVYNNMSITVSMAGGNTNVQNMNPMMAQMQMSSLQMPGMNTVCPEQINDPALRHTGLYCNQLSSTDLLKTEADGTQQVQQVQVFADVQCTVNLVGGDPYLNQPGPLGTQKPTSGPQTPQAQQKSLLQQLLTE
# Test: SRC1 coactivator transcriptional activity inhibitors, confirmation, cell-based, luminescence, quadruplicate (AID 588820;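 active = mean inhibition above 46.68%, the untreated control wells mean plus 3 SD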;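 note: 0% = DMSO wells and 100% = gossypol 36 µM treated wells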)
# Settings: HEK293 GAL4-SRC1 luciferase reporter, at 3.6 µM, active compounds read high
row,Structure (SMILES),inhibition
1,COc1cc(OC)c2cc(C(=O)N/N=C/c3cccc(OC)c3O)[nH]c2c1,17.7%
2,COc1cccc(/C=N/NC(=O)c2cc3c(OC)ccc(OC)c3[nH]2)c1O,28.5%
3,COc1ccc(N2CCN(c3ncnc4c3[nH]c3ccccc34)CC2)cc1,3.21%
4,Fc1ccc2[nH]c3c(N4CCN(c5ccccc5)CC4)ncnc3c2c1,2.85%

# Tested on: not listed separately
# Test: VP16 transactivation inhibitors, counter-screen for SRC1 inhibitor project, cell-based, luminescence, high throughput (AID 588824; in the data active = inhibition above about 25%)
# Settings: cell-based VP16 transactivation luciferase luminescence; at 3.6 µM; active compounds read high
row,Structure (SMILES),inhibition
1,COc1cc(OC)c2cc(C(=O)N/N=C/c3cccc(OC)c3O)[nH]c2c1,6.13%
2,COc1cccc(/C=N/NC(=O)c2cc3c(OC)ccc(OC)c3[nH]2)c1O,29.7% (active)
3,COc1ccc(N2CCN(c3ncnc4c3[nH]c3ccccc34)CC2)cc1,24.6%
4,Fc1ccc2[nH]c3c(N4CCN(c5ccccc5)CC4)ncnc3c2c1,15.6%
5,COc1ccc(/C=C2\CN(Cc3ccccc3)C/C(=C\c3ccc(OC)c(O)c3)C2=O)cc1O,12.4%
